Bioassay records as filed in PubChem BioAssay.
In the library only some 10% were active in any assay of this set; here they are far more common.
3T3 cytotox: kills NIH 3T3 cells | NIH 3T3 viability, CellTiter-Glo ATP luminescence, 48-72 h | Potency, µM (series often up to 96.7 µM), for the others: top-dose activity change, negative = cytotoxicity, hits mostly inhibitors | hit rate 4.3% among 94,000 | AID 1345082; also: nearly all actives have a fitted effect of over 55% in size
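Luminescent ATP readout (CellTiter-Glo, 10 min RT) after 48 or 72 hr compound exposure of NIH 3T3 cells seeded at 400 cells/well in 1536-well format; quantitative HTS.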
HEK cytotox: cytotoxic compounds in HEK 293 cells. HEK 293 viability, ATP luminescence (CellTiter-Glo), 48-72 h. Potency, µM (series often up to 115 µM), inactives show at the top dose activity change, negative = cytotoxicity, hits mostly inhibitors. hit rate 6.6% among 94,000; also: nearly all actives have a fitted effect of over 60% in size
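HEK 293 cells seeded at 250 cells/well were exposed to compound for 48 or 72 hr at 37 degree Celsius. Viability taken as ATP content by CellTiter-Glo luminescence.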
GPT2 inh: blocks human glutamate pyruvate transaminase 2; Recombinant GPT2, coupled pyruvate oxidase/HRP Amplex Red fluorescence; Potency, µM (top dose mostly 57.7 µM), inactives show at the top dose activity change, negative = inhibition, actives largely listed as inhibitors; hit rate 0.25% among 100,000; AID 1671188; also: nearly all actives have a fitted effect of over 60% in size
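GPT2 10ng/uL, a-KG 250uM, L-Ala 2mM, HEPES pH7.5 + 0.0001% Tween; 30 min RT. Then Amplex mix (PO/HRP/ThPP), 30 min RT dark, fluorescence. AOA 50uM used as positive control.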
hNpr1 antagonist: human Npr1 receptor antagonism. HEK293 hNpr1 GloSensor cGMP, ANP-stimulated luminescence. hit rate 1.6% among 76,000. P16066. Potency, µM (series often up to 46.3 µM), inactives show at the top dose activity change, negative = inhibition, usual class: inhibitors; calls by dose curve; also: nearly all actives have a fitted effect of over 60% in size
Target sequence (P16066 whole entry, looked up): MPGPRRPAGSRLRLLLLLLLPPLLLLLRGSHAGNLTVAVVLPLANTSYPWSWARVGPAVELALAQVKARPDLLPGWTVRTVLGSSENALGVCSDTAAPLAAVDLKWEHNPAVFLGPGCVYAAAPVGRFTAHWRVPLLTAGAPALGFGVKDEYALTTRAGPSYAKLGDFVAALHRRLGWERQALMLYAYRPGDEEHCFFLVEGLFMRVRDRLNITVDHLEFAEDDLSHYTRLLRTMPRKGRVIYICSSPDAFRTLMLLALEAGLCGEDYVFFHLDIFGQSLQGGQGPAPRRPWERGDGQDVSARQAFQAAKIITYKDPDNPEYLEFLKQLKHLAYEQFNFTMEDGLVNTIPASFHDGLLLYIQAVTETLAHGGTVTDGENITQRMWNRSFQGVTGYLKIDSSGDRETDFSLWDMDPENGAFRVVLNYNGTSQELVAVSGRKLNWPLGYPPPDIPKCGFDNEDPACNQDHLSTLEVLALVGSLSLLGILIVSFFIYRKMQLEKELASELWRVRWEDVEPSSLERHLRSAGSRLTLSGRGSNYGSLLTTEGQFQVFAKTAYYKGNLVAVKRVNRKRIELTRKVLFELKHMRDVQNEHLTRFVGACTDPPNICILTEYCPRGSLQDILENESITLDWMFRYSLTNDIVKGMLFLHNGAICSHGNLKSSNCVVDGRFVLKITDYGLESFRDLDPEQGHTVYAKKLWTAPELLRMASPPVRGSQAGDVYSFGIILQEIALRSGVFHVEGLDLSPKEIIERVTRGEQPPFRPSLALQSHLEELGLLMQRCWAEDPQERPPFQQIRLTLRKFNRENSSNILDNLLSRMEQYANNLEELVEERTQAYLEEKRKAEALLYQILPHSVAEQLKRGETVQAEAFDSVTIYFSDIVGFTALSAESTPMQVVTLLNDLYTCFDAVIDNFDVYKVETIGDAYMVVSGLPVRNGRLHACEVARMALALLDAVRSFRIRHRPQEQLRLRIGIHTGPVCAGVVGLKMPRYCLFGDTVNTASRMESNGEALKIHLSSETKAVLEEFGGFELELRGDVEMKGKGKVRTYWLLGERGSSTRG
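Compound pre-incubated 30 min at room temperature on GloSensor-loaded HEK293 cells stably carrying hNpr1 and the pGS-40F cGMP biosensor. Stimulation uses hNppA at 0.1 nM final; luminescence is taken at baseline and 20 min post-agonist.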
Luciferase inh: blocks purified firefly luciferase enzyme activity; purified P. pyralis luciferase, luminescence, biochemical; hit rate 2.5% among 76,000; Potency, µM (titrated, usually from 115 µM), usual class: inhibitors; P08659; also: nearly all actives have a fitted effect of over 65% in size
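Inhibitors were tested against purified firefly luciferase in a biochemical, low-substrate format (both substrates at 10uM) and luminescence measured with a CCD imager.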
Numbers without * were called inactive; i = inactive; u = inconclusive; x = not tested or not shown; [ ] = another dose, or the depositor's remark. Unless noted, calls follow the shape of the dose curve; as a rule, active = well fitted curve in the direction sought with a large enough effect; inconclusive = small, poorly fitted or top-dose-only effect, or another doubt; inactive = no such curve, though single readings can be large; an effect the other way counts as inactive or inconclusive. % is scaled to controls: 0 for no effect and ±100 for the full control effect; potency is read from the fitted curve at half-maximal effect.

SMILES	3T3 cytotox	HEK cytotox	GPT2 inh	hNpr1 antagonist	Luciferase inh
COc1ccc(NC(=O)Nc2ccc(C)n(CC(=O)Nc3ccc(C)c(C)c3)c2=O)cc1	-28%	u	-9%	-15%	0.71µM*
CCOc1ccc(NC(=O)c2cc3n(n2)CC(c2ccc4c(c2)OCO4)OC3)cc1 (configuration not stated)	u	22µM*	i	16µM*	u
Cc1ccc(Nc2ccnc(N3CCCC3C(=O)NCC3CC3)n2)cc1 (configuration not stated)	-8%	35µM*	i	x	x
CC1=C[C@@H](CN2CCOCC2)[C@H](C(C)C)C[C@H]1Cc1nnc(C)o1	-17%[174 µM]	u	1%[88.5 µM]	0%[70.6 µM]	i
O=C(c1ccc2nc(-c3ccccn3)oc2c1)N1CCCCC1	20µM*	28µM*	-27%[88.5 µM]	x	x
O=C(Nc1cc(-c2ccccn2)nn1-c1ccccc1)c1ccc2ccccc2n1	-24%	-17%	-9%	x	x
O=C(Nc1nn(Cc2ccccc2)c2cccc(N3CCOCC3)c12)C1CCC1	-20%	u	i[11.5 µM]	4%	i
COc1ccc(-c2cc(C(=O)NC3CCC3)c3cnn(C)c3n2)cc1	-24%[138 µM]	-30%[172 µM]	x	x	x
CCc1nn(-c2ccc(OC)cc2)c(Oc2ccccc2F)c1CCC(=O)N1CCSCC1	45µM*	32µM*	-21%	-10%	i
Cc1nn2c(c1-c1ccccc1-c1ccccc1)N(C(=O)COc1ccccc1)CCC2	u	u	-17%[88.5 µM]	-26%[70.6 µM]	i
COc1cccc(-c2ncc3c(n2)OCCN(CC2CC2)C3=O)c1OC	89µM*	-27%[172 µM]	-9%[88.5 µM]	3%[70.6 µM]	i
COc1ccccc1-c1cccc(CN)c1	126µM*	100µM*	-17%[88.5 µM]	x	x
COc1ncccc1-c1cc(C(=O)N2CCCC(OC)C2)c2c(c1)ncn2C (configuration not stated)	89µM*	-20%[172 µM]	-21%[88.5 µM]	3%[70.6 µM]	i
N#Cc1cccc(CN2CC3(COCC(=O)N(Cc4cccc(OC(F)(F)F)c4)C3)C2)c1	28µM*	u	1%	-7%	i
CN(C)S(=O)(=O)N1CC(N2CC(C(=O)N3CCCC3)CC2=O)C1 (configuration not stated)	-7%	-1%	-9%	x	x
Cc1noc2c(NC(C)C)cc(-c3cccnc3)nc12	40µM*	-26%[230 µM]	u	-2%[70.6 µM]	i
Cc1noc(C)c1C(=O)N1Cc2ccccc2CC2(CCN(CC3CCNCC3)CC2)C1	4%	0%	i	x	x
O=C(CNC(=O)c1cccc(-c2ccc(C(F)(F)F)cc2)c1)NCc1ccc2c(c1)OCO2	-18%	u	i	x	x
O=[N+]([O-])c1cccc(-c2noc([C@@H]3Cc4nc[nH]c4CN3CC3CCCCC3)n2)c1	71µM*	56µM*	u	-14%[70.6 µM]	i
COc1ccc(CN2C(=O)COC[C@H]2C(=O)Nc2cc(F)cc(F)c2)cc1OC	-14%	-5%	i	-10%	i
c1cc(-c2ccnc3nc(CCC4CCCC4)nn23)ccn1	35µM*	-2%	-3%	-1%	i
CC(C)(C)CN1CCOC[C@H]1c1ncc(-c2ccc(S(C)(=O)=O)cc2)[nH]1	-20%[174 µM]	-10%[172 µM]	-10%[88.5 µM]	0%[70.6 µM]	i
Cc1ccccc1-c1[nH]nc2ncc(-c3cccc(O)c3)nc12	u	u	0%[88.5 µM]	-19%[70.6 µM]	i
COc1c(C)cnc(Cn2c(-c3ccccc3)nc(C)c(CCO)c2=O)c1C	45µM*	u	i	1%	i
Oc1cc(O)cc(C=Cc2ccc(O)c(O)c2)c1	x	x	4.3µM*	x	x
SMILES	3T3 cytotox	HEK cytotox	GPT2 inh	hNpr1 antagonist	Luciferase inh
COc1cccc(C(=O)N2CC(Oc3ccc(-c4nc(-c5ccccc5)no4)cc3)C2)c1	u	22µM*	i	-10%	i
CCCCNC(=O)C1CCN(C(=O)c2ncn3c2COC(c2ccc(OC)cc2)C3)CC1 (configuration not stated)	i	-5%	-10%	-1%	i
CCO[C@H]1CN(c2cc(C)nc(-c3ccccc3O)n2)C[C@@H]1O	u	u	-22%	-1%	i
COc1ccc(CN2CCNc3cc(Nc4ccccc4)ncc3C2)cc1O	79µM*	100µM*	5%[88.5 µM]	-12%[70.6 µM]	i
COc1cccc(CN2CCOC3(CCN(Cc4cccc(Cl)c4)CC3)C2=O)c1	u	79µM*	i	-19%[70.6 µM]	i
CC(C)C(=O)NCC12CCCC=C1N(CC1CC1)C(=O)CC2 (configuration not stated)	-9%	i	3%	x	x
Cc1cc(Cl)ccc1-n1nc(C)c([C@@H]2C=C[C@@H](NC(=O)CCCC(=O)O)C2)c1C	-7%[174 µM]	0%[172 µM]	-10%[88.5 µM]	-2%[70.6 µM]	u
COc1ccc(-c2ccccc2C(=O)N2CCC(NC(=O)C(C)(C)C)CC2)nn1	-14%	i	x	x	x
COCC(=O)NC[C@@H]1C=C(C)[C@H](Cc2nc3ccccc3n2C)C[C@H]1C(C)C	50µM*	56µM*	-7%[88.5 µM]	u	i
CC1=C[C@@H](CN2CCC(C(N)=O)CC2)[C@H](C(C)C)C[C@H]1Cc1nnc(-c2ccccc2F)o1	u	u	3%	1%	i
Cc1nn(-c2ccccc2)c2c1C(C)N(CC1CN(C(=O)c3ccc(Cl)nc3)C1)C2=O (configuration not stated)	u	-5%	x	x	x
COc1ccccc1CC(=O)N1CCCN(CCc2ccccc2)c2ccccc21	u	40µM*	3%	-11%	i
O=C(NC1CCN(CCn2nc3n(c2=O)CCCC3)C1)c1ccc2c(c1)OCO2 (configuration not stated)	-6%	i	x	x	x
O=C1[C@@H]2C[C@@H](CN2CC2CC2)Oc2ccccc2N1Cc1ccc(OC(F)(F)F)cc1	40µM*	56µM*	0%[88.5 µM]	u	i
CC(C)=CC[C@@H](O)C1=CC(=O)c2c(O)ccc(O)c2C1=O	x	x	12µM*	x	x
Cc1ccc(S(=O)(=O)N2CCCC(Cn3c(C)nc4cccnc43)C2)c(C)c1 (configuration not stated)	u	u	-12%	u	i
